# Measurements: ChEMBL document CHEMBL2218924, “A broad activity screen in support of a chemogenomic map for kinase signalling research and drug discovery” (Biochem J, 2013)
# Key:
# [1] = target: T1, Serine/threonine-protein kinase Sgk1 (Homo sapiens) (UniProt O00141); conditions: at 1 µM
# T1 sequence (whole entry): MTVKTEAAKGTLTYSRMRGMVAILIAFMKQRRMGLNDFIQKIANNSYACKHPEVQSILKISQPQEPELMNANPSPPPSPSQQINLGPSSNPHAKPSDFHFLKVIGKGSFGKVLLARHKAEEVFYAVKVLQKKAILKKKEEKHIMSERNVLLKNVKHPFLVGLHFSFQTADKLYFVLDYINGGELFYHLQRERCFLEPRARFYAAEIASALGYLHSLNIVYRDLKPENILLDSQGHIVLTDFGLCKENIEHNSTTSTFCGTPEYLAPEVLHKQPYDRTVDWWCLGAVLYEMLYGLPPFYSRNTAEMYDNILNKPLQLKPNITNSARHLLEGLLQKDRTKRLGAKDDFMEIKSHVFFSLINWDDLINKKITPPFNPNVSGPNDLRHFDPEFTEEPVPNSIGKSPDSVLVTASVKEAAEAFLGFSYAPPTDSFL
# [2] = target: T1, Serine/threonine-protein kinase Sgk1 (Homo sapiens); conditions: at 10 µM
# [3] = target: T2, Serine/threonine-protein kinase Sgk2 (Homo sapiens) (UniProt Q9HBY8); conditions: at 1 µM
# T2 sequence (whole entry): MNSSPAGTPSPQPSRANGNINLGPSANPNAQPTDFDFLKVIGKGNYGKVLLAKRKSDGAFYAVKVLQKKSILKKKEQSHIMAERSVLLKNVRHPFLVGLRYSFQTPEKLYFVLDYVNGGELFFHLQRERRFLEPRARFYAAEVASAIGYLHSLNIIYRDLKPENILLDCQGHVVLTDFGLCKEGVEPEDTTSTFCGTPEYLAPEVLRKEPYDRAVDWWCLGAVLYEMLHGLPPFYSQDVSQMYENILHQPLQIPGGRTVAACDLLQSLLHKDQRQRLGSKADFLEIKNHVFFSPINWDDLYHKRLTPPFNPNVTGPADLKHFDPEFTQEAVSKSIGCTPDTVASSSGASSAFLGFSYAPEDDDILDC
# [4] = target: T2, Serine/threonine-protein kinase Sgk2 (Homo sapiens); conditions: at 10 µM
# [5] = target: T3, Serine/threonine-protein kinase Sgk3 (Homo sapiens) (UniProt Q96BR1); conditions: at 10 µM
# T3 sequence (whole entry): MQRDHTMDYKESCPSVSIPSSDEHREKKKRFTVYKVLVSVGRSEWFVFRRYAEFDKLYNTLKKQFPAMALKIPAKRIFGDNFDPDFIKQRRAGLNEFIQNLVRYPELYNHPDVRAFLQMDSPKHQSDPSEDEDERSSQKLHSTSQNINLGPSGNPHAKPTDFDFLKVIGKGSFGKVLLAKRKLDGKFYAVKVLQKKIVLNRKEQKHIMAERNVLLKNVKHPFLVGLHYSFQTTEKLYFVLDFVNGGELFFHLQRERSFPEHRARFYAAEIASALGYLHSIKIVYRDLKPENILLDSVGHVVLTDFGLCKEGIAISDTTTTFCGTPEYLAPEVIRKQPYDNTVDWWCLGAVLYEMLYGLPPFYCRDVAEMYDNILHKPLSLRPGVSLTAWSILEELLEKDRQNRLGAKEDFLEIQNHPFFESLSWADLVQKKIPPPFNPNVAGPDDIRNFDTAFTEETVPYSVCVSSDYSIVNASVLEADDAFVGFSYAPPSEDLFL
# [6] = target: Serine/threonine-protein kinase SIK1 (Homo sapiens) (UniProt P57059); conditions: at 1 µM
# Chain of Serine/threonine-protein kinase SIK1 (Homo sapiens) (P57059 whole entry): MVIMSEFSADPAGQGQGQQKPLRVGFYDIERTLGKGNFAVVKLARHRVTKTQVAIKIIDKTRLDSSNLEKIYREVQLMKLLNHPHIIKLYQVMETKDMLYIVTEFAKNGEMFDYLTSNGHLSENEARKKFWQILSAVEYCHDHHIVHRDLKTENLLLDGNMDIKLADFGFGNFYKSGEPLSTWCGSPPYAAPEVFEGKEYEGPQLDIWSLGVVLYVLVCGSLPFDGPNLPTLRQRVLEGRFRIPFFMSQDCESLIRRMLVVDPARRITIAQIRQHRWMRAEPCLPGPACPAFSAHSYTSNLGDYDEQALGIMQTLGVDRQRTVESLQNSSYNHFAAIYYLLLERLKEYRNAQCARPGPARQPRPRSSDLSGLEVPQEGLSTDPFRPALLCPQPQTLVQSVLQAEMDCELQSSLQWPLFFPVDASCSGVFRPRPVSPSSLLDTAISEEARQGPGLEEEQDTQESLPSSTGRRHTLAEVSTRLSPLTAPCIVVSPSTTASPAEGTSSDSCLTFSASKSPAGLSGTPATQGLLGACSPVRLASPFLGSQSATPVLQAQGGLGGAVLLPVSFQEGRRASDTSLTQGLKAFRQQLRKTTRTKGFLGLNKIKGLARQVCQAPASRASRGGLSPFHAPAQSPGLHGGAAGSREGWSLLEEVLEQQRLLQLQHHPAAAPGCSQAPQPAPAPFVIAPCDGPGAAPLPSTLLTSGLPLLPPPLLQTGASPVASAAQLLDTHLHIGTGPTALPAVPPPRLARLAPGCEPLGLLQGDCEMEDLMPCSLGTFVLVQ
# [7] = target: Serine/threonine-protein kinase SIK1 (Homo sapiens) (UniProt P57059); conditions: at 10 µM
# [8] = target: SRSF protein kinase 1 (Homo sapiens) (UniProt Q96SB4); conditions: at 1 µM
# Chain of SRSF protein kinase 1 (Homo sapiens) (Q96SB4 whole entry): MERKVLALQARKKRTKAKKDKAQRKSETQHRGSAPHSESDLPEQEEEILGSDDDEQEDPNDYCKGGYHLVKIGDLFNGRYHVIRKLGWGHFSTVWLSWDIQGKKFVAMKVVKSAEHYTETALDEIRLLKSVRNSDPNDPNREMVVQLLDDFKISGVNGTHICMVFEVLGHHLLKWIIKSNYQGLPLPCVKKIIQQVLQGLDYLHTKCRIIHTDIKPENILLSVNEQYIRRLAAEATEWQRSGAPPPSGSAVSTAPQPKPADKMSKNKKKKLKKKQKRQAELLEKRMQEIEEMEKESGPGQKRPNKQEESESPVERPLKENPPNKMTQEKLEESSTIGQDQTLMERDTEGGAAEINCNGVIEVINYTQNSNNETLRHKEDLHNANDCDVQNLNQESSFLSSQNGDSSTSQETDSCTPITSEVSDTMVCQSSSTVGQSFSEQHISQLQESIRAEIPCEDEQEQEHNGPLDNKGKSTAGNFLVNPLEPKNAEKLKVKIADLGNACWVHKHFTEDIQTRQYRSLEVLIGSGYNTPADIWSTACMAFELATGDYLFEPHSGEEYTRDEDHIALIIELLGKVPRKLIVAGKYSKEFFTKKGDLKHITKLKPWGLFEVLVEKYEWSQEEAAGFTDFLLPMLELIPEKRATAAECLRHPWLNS
# [9] = target: SRSF protein kinase 1 (Homo sapiens) (UniProt Q96SB4); conditions: at 10 µM
# [10] = target: SRSF protein kinase 2 (Homo sapiens) (UniProt P78362); conditions: at 10 µM
# Chain of SRSF protein kinase 2 (Homo sapiens) (P78362 whole entry, looked up): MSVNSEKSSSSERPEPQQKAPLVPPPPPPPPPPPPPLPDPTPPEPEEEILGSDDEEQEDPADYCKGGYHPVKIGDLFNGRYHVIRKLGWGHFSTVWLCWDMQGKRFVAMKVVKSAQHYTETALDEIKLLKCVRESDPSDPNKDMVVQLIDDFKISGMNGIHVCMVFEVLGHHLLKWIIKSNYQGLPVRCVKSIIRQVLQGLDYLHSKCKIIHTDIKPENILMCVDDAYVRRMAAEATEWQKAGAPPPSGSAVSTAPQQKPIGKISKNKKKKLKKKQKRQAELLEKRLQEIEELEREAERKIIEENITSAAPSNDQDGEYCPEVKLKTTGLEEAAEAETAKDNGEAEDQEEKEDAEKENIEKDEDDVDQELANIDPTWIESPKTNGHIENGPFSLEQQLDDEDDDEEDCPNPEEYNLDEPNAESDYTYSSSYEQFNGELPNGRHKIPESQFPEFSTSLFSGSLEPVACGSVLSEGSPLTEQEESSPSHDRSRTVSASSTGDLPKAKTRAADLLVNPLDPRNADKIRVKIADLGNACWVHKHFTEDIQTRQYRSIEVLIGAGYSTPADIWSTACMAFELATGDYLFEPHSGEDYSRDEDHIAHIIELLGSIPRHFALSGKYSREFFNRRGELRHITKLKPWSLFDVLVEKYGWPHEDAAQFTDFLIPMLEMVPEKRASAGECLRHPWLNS
# [11] = target: Serine/threonine-protein kinase 33 (Homo sapiens) (UniProt Q9BYT3); conditions: at 1 µM
# Chain of Serine/threonine-protein kinase 33 (Homo sapiens) (Q9BYT3 whole entry, looked up): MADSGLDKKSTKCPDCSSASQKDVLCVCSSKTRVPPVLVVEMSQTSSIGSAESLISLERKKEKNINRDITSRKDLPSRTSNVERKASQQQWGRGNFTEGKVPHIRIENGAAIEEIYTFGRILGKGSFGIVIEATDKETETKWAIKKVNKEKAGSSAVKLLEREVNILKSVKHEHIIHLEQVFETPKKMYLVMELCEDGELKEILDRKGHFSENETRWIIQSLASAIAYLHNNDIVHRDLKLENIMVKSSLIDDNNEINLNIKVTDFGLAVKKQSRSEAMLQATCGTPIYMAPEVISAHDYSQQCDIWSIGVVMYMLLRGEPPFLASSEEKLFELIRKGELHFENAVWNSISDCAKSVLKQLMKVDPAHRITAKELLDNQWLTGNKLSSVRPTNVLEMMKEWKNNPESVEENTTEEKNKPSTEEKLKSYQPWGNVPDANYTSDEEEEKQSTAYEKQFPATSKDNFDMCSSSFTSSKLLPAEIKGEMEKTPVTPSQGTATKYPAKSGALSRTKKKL
# [12] = target: Serine/threonine-protein kinase 33 (Homo sapiens) (UniProt Q9BYT3); conditions: at 10 µM
# [13] = target: Serine/threonine-protein kinase PLK2 (Homo sapiens) (UniProt Q9NYY3); conditions: at 10 µM
# Chain of Serine/threonine-protein kinase PLK2 (Homo sapiens) (Q9NYY3 whole entry, looked up): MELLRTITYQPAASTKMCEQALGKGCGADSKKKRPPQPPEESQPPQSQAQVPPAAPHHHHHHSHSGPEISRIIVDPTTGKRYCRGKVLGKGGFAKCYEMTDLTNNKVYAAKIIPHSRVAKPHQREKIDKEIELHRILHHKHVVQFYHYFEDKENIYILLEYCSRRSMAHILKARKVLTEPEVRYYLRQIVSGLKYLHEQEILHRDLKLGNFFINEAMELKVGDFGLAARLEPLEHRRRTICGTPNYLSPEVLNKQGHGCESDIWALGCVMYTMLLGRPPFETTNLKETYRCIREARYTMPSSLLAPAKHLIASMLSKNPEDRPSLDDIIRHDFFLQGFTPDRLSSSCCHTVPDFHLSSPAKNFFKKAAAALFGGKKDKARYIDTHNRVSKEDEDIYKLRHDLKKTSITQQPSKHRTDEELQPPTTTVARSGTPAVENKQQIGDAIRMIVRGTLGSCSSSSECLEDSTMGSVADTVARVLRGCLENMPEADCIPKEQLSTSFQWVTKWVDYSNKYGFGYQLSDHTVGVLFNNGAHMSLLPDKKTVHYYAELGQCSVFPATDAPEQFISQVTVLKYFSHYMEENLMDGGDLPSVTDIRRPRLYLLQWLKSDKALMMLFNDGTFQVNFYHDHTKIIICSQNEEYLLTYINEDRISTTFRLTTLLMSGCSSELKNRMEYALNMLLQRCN
# [14] = target: Tyrosine-protein kinase SYK (Homo sapiens) (UniProt P43405); conditions: at 1 µM
# [15] = target: SRSF protein kinase 2 (Homo sapiens) (UniProt P78362); conditions: at 1 µM
# [16] = target: T4, Mitogen-activated protein kinase 13 (Homo sapiens) (UniProt O15264); conditions: at 1 µM
# T4 sequence (whole entry): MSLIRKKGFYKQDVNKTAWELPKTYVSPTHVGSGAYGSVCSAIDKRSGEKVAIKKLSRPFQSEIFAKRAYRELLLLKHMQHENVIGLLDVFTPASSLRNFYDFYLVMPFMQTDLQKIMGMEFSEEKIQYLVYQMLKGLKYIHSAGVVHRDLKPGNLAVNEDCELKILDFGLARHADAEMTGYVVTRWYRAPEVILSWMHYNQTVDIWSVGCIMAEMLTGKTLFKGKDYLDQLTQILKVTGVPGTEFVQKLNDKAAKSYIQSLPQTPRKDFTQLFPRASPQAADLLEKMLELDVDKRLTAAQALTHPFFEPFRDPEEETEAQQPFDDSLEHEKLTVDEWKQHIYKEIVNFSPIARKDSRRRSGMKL
# [17] = target: T4, Mitogen-activated protein kinase 13 (Homo sapiens); conditions: at 10 µM
# [18] = target: Serine/threonine-protein kinase PLK2 (Homo sapiens) (UniProt Q9NYY3); conditions: at 1 µM
# [19] = target: Mitogen-activated protein kinase 11 (Homo sapiens) (UniProt Q15759); conditions: at 10 µM
# Chain of Mitogen-activated protein kinase 11 (Homo sapiens) (Q15759 whole entry): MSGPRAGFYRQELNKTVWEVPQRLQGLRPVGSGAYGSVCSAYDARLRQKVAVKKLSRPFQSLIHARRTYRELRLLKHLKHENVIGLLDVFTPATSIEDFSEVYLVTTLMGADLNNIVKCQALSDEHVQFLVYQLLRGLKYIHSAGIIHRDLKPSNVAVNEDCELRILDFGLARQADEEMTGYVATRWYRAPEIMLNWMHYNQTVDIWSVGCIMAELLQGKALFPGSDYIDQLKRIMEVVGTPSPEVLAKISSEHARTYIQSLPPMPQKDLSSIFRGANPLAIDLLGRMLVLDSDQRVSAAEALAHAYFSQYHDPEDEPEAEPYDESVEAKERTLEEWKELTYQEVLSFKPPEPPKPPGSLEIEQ
smiles,measurement,setting,value
O=C(c1cc2cc(O)ccc2[nH]1)c1cc2cc(O)ccc2[nH]1,residual activity,[1],68%
same,residual activity,[2],28%
same,residual activity,[3],62%
same,residual activity,[4],18%
same,residual activity,[5],52%
same,residual activity,[6],39%
same,residual activity,[7],8%
same,residual activity,[8],81%
same,residual activity,[9],79%
same,residual activity,[10],71%
same,residual activity,[11],83%
same,residual activity,[12],62%
same,residual activity,[13],78%
same,residual activity,[14],82%
COc1ccc(Cl)cc1NC(=O)Nc1cc(C)nc2ccccc12,residual activity,[1],80%
same,residual activity,[2],73%
same,residual activity,[5],78%
same,residual activity,[6],93%
same,residual activity,[7],134%
same,residual activity,[15],94%
same,residual activity,[10],86%
same,residual activity,[11],99%
same,residual activity,[12],98%
Cc1cc(C)c(/C=C2\C(=O)Nc3ccccc32)[nH]1,residual activity,[16],124%
same,residual activity,[3],80%
same,residual activity,[4],67%
same,residual activity,[8],104%
same,residual activity,[11],69%
same,residual activity,[12],47%
c1ccc(-c2cnc(Nc3ccc(OCCN4CCCC4)cc3)s2)cc1,residual activity,[16],103%
same,residual activity,[17],103%
same,residual activity,[6],53%
same,residual activity,[7],10%
same,residual activity,[14],129%
O=S(=O)(c1cccc2cnccc12)N1CCCNCC1,residual activity,[1],84%
same,residual activity,[4],67%
same,residual activity,[6],126%
CCCCc1c(-c2ccc(O)cc2)[nH]c2nccnc12,residual activity,[16],98%
same,residual activity,[17],88%
same,residual activity,[3],92%
same,residual activity,[4],90%
same,residual activity,[5],75%
same,residual activity,[6],69%
same,residual activity,[7],36%
same,residual activity,[15],91%
same,residual activity,[10],90%
same,residual activity,[11],99%
same,residual activity,[12],62%
same,residual activity,[18],100%
same,residual activity,[13],86%
same,residual activity,[14],50%
Nc1nccc(-c2c(-c3ccc(F)cc3)ncn2C2CCNCC2)n1,residual activity,[5],75%
same,residual activity,[6],132%
same,residual activity,[7],54%
same,residual activity,[10],70%
Cn1c2ccccc2c2c3c(c4c5ccccc5n(CCC#N)c4c21)CNC3=O,residual activity,[19],100%
same,residual activity,[16],99%
same,residual activity,[1],82%
same,residual activity,[2],40%
same,residual activity,[3],76%
same,residual activity,[4],47%
same,residual activity,[6],9%
same,residual activity,[7],24%
same,residual activity,[11],6%
same,residual activity,[12],14%
same,residual activity,[14],3%
CCN(CC)CCNC(=O)c1c(C)[nH]c(/C=C2\C(=O)Nc3ccc(Cl)cc32)c1C,residual activity,[1],59%
same,residual activity,[2],23%
same,residual activity,[3],60%
same,residual activity,[4],32%
same,residual activity,[5],73%
same,residual activity,[6],31%
same,residual activity,[7],5%
same,residual activity,[15],98%
same,residual activity,[10],78%
same,residual activity,[11],33%
same,residual activity,[12],6%
same,residual activity,[18],98%
same,residual activity,[13],58%
CCOc1nc(NC(=O)Cc2cc(OC)ccc2OC)cc(N)c1C#N,residual activity,[1],79%
same,residual activity,[2],100%
Nc1n[nH]c2nc3ccccc3nc12,residual activity,[17],98%
same,residual activity,[3],92%
same,residual activity,[4],45%
same,residual activity,[6],118%
same,residual activity,[7],72%
same,residual activity,[15],94%
same,residual activity,[10],82%
same,residual activity,[11],98%
same,residual activity,[12],83%
same,residual activity,[18],99%
same,residual activity,[13],68%
O=C1NC(=O)C(c2c[nH]c3ccccc23)=C1c1c[nH]c2ccccc12,residual activity,[17],99%
same,residual activity,[1],76%
same,residual activity,[2],65%
same,residual activity,[3],78%
same,residual activity,[4],29%
same,residual activity,[6],81%
same,residual activity,[7],7%
same,residual activity,[8],63%
same,residual activity,[9],6%
same,residual activity,[15],74%
same,residual activity,[10],22%
same,residual activity,[12],71%
same,residual activity,[14],120%
CC(C)c1nn(-c2c(Cl)cccc2Cl)c2nc(Cc3ccc(OCCO)cc3)[nH]c(=O)c12,residual activity,[19],105%
same,residual activity,[17],59%
same,residual activity,[1],99%
same,residual activity,[2],103%
same,residual activity,[3],97%
same,residual activity,[4],91%
same,residual activity,[5],81%
same,residual activity,[6],109%
same,residual activity,[7],61%
same,residual activity,[8],88%
same,residual activity,[9],37%
same,residual activity,[15],83%
same,residual activity,[10],43%
same,residual activity,[11],105%
same,residual activity,[12],61%
same,residual activity,[18],100%
same,residual activity,[13],92%
same,residual activity,[14],101%
Oc1cccc(-c2nc(N3CCOCC3)c3oc4ncccc4c3n2)c1,residual activity,[4],66%
same,residual activity,[6],91%
same,residual activity,[7],-1%
same,residual activity,[13],98%
same,residual activity,[14],131%
